Assay results: PubChem BioAssay (EPA / NIEHS)
Active and inactive are the calls of the source. The calls were made as follows: active = hit-call score of the fitted dose curve at least 0.9, where 1 is the maximum; inactive = score below 0.9.

Experiments:
[1] = read-out: Tumor necrosis factor receptor superfamily member 6 (Homo sapiens) (UniProt P25445); experiment: LTEA_HepaRG_FAS: Life Technologies and Expression Analysis (LTEA) Assay for Fas cell surface death receptor (FAS) using HepaRG (AID 2283447); conditions: mRNA level, 48 h; actives raise or lower the signal
Outline: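 FAS transcript level was measured by TaqMan qRT-PCR against three housekeeping genes after 48 h chemical exposure. Cells were HepaRG, 0.5% DMSO vehicle, with a top concentration of 100 uM and half-log dilutions over eight points, in duplicate.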

[2] = read-out: Fatty acid synthase (Homo sapiens) (UniProt P49327); experiment: LTEA_HepaRG_FASN: Life Technologies and Expression Analysis (LTEA) Assay for Fatty Acid Synthase (FASN) using HepaRG (AID 2283448); conditions: mRNA level, 48 h; actives raise or lower the signal
Outline: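 Cells were plated, cultured 48 h, switched to serum-free induction medium, then dosed in duplicate (max 100 uM, half-log dilutions, 0.5% DMSO) for 48 h. RNA was then isolated and FASN quantified by qRT-PCR.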

[3] = read-out: Cyclin D2 (CCND2), CCND2 (gene 894); experiment: LTEA_HepaRG_CCND2: Life Technologies and Expression Analysis (LTEA) Assay for Cyclin D2 (CCND2) using HepaRG (AID 2283449); conditions: mRNA level, 48 h; actives raise or lower the signal
Outline: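 CCND2 transcript levels, quantified by qRT-PCR and normalised to three housekeeping genes, were fitted bidirectionally against 0.5% DMSO. HepaRG cultures were dosed 48 h in duplicate with an 8-point half-log series up to 100 uM.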

[4] = read-out: Cyclin Dependent Kinase Inhibitor 1A (CDKN1A), CDKN1A (gene 1026); experiment: LTEA_HepaRG_CDKN1A: Life Technologies and Expression Analysis (LTEA) Assay for Cyclin Dependent Kinase Inhibitor 1A (CDKN1A) using HepaRG (AID 2283450); conditions: mRNA level, 48 h; actives raise or lower the signal
Outline: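 Gain or loss of CDKN1A transcript is scored by bidirectional fitting against 0.5% DMSO vehicle. Human HepaRG cultures receive chemicals for 48 h across an 8-point series peaking at 100 uM; expression comes from qRT-PCR.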

[5] = read-out: Cyclin D1 (CCND1), CCND1 (gene 595); experiment: LTEA_HepaRG_CCND1: Life Technologies and Expression Analysis (LTEA) Assay for Cyclin D1 (CCND1) using HepaRG (AID 2283451); conditions: mRNA level, 48 h; actives raise or lower the signal
Outline: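 Expression change is measured by qRT-PCR in HepaRG cells after 48 h treatment across eight concentrations topping at 100 uM, with duplicate wells and DMSO (0.5%) serving as baseline for bidirectional fitting.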

[6] = read-out: catalase (CAT), CAT (gene 847); experiment: LTEA_HepaRG_CAT: Life Technologies and Expression Analysis (LTEA) Assay for catalase (CAT) using HepaRG (AID 2283452); conditions: mRNA level, 48 h; actives raise or lower the signal
Outline: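 Expression of CAT was quantified by TaqMan qRT-PCR with ACTB/GAPDH/POLR2A normalization after 48 h chemical exposure of HepaRG. Eight-point half-log series, top 100 uM, in 0.5% DMSO; gain or loss fitted against vehicle.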

[7] = read-out: Cytochrome P450 (CYP1A1), CYP1A1 (gene 1543); experiment: LTEA_HepaRG_CYP1A1: Life Technologies and Expression Analysis (LTEA) Assay for Cytochrome P450 (CYP1A1) using HepaRG (AID 2283454); conditions: mRNA level, 48 h; actives raise or lower the signal
Outline: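 Using HepaRG cultures with 0.5% DMSO as vehicle, eight-concentration exposures (max 100 uM) lasted 48 h. Transcript levels were measured by TaqMan qRT-PCR and normalized to ACTB, GAPDH and POLR2A.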

[8] = read-out: CFLAR gene, CFLAR (gene 8837); experiment: LTEA_HepaRG_CFLAR: Life Technologies and Expression Analysis (LTEA) Assay for CFLAR gene using HepaRG (AID 2283455); conditions: mRNA level, 48 h; actives raise or lower the signal
Outline: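 Transcript level by qRT-PCR (normalized to ACTB, GAPDH and POLR2A) after 48 h chemical exposure of HepaRG cells, top concentration 100 uM with half-log steps, 0.5% DMSO vehicle, duplicates; fitted bidirectionally against DMSO baseline.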

[9] = read-out: Forkhead box O1 (FOXO1), FOXO1 (gene 2308); experiment: LTEA_HepaRG_FOXO1: Life Technologies and Expression Analysis (LTEA) Assay for Forkhead box O1 (FOXO1) using HepaRG (AID 2283456); conditions: mRNA level, 48 h; actives raise or lower the signal
Outline: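 FOXO1 transcript quantified by qRT-PCR after 48 h chemical exposure (top 100 uM, half-log steps, 0.5% DMSO) of HepaRG cells, housekeeping-normalized (ACTB/GAPDH/POLR2A). Changes fitted in both directions relative to vehicle.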

[10] = read-out: growth arrest and DNA damage 45 (GADD45A), GADD45A (gene 1647); experiment: LTEA_HepaRG_GADD45A: Life Technologies and Expression Analysis (LTEA) Assay for growth arrest and DNA damage 45 (GADD45A) using HepaRG (AID 2283458); conditions: mRNA level, 48 h; actives raise or lower the signal
Outline: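 Transcript induction or loss, quantified by TaqMan qRT-PCR against three housekeeping genes, is the read-out. HepaRG cells received chemicals for 48 h across eight half-log concentrations from 100 uM in 0.5% DMSO; gain and loss fitted relative to DMSO.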

[11] = read-out: Forkhead box O3 (FOXO3), FOXO3 (gene 2309); experiment: LTEA_HepaRG_FOXO3: Life Technologies and Expression Analysis (LTEA) Assay for Forkhead box O3 (FOXO3) using HepaRG (AID 2283459); conditions: mRNA level, 48 h; actives raise or lower the signal
Outline: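 FOXO3 transcript measured by qRT-PCR (normalized to ACTB, GAPDH, POLR2A) after 48 h exposure of HepaRG cells in serum-free induction medium. Duplicates, eight half-log concentrations up to 100 uM, 0.5% DMSO; gain or loss fitted against DMSO.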

[12] = read-out: ABC Transporter (ABCB1), ABCB1 (gene 5243); experiment: LTEA_HepaRG_ABCB1: Life Technologies and Expression Analysis (LTEA) Assay for ABC Transporter (ABCB1) using HepaRG (AID 2283460); conditions: mRNA level, 48 h; actives raise or lower the signal
Outline: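 ABCB1 transcript level measured by TaqMan qRT-PCR against three housekeeping genes after 48 h chemical exposure of differentiated HepaRG cells. Top concentration 100 uM, half-log steps, eight points, 0.5% DMSO vehicle; bidirectional fit relative to DMSO.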

[13] = read-out: growth arrest and DNA damage 45 (GADD45B), GADD45B (gene 4616); experiment: LTEA_HepaRG_GADD45B: Life Technologies and Expression Analysis (LTEA) Assay for growth arrest and DNA damage 45 (GADD45B) using HepaRG (AID 2283461); conditions: mRNA level, 48 h; actives raise or lower the signal
Outline: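 Human HepaRG monolayers receive chemicals for 48 h at eight half-log concentrations, highest 100 uM, in 0.5% DMSO. Expression is measured by TaqMan qRT-PCR and normalized to ACTB, GAPDH and POLR2A.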

[14] = read-out: ABC Transporter (ABCC3), ABCC3 (gene 8714); experiment: LTEA_HepaRG_ABCC3: Life Technologies and Expression Analysis (LTEA) Assay for ABC Transporter (ABCC3) using HepaRG (AID 2283462); conditions: mRNA level, 48 h; actives raise or lower the signal
Outline: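 Transcriptional change of ABCC3 in HepaRG after 48 h treatment, determined by qRT-PCR normalized to endogenous controls. Concentrations spanned eight half-log steps to 100 uM in 0.5% DMSO.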

[15] = read-out: ABC Transporter (ABCB11), ABCB11 (gene 8647); experiment: LTEA_HepaRG_ABCB11: Life Technologies and Expression Analysis (LTEA) Assay for ABC Transporter (ABCB11) using HepaRG (AID 2283463); conditions: mRNA level, 48 h; actives raise or lower the signal
Outline: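 ABCB11 transcript levels quantified by TaqMan qRT-PCR against three housekeeping genes after 48 h chemical exposure of HepaRG cultures. Concentrations up to 100 uM in half-log steps, 0.5% DMSO vehicle; both induction and suppression scored.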

[16] = CEETOX_H295R_PROG: CeeTox H295R High-throughput Steroidogenesis Assay for Progesterone (PROG) (AID 2283442); conditions: actives raise or lower the signal;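 as to AC50: human H295R adrenal cells primed with 10 µM forskolin before dosing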
Outline: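 Measured analyte is progesterone secreted by H295R cells at 48 h of chemical treatment, following 10 uM forskolin priming. Quantitation used HPLC-MS/MS against a 7-point standard curve; cytotoxicity was checked by MTT absorbance.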

[17] = read-out: flavin-containing dimethylaniline monooxygenases 3 (FMO3), FMO3 (gene 2328); experiment: LTEA_HepaRG_FMO3: Life Technologies and Expression Analysis (LTEA) Assay for flavin-containing dimethylaniline monooxygenases 3 (FMO3) using HepaRG (AID 2283453); conditions: mRNA level, 48 h; actives raise or lower the signal
Outline: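 FMO3 transcript quantified by TaqMan qRT-PCR against three housekeeping genes after 48 h chemical exposure of HepaRG cells. Eight-point half-log series, top 100 uM, 0.5% DMSO vehicle; phenobarbital 1mM induction control; up- or down-regulation fitted.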

[18] = CEETOX_H295R_TESTO: CeeTox H295R High-throughput Steroidogenesis Assay for Testosterone (TESTO) (AID 2283457); conditions: actives raise or lower the signal;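 also: cells exposed to chemicals for 48 h before medium collection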
Outline: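 Steroidogenesis in H295R cells following OECD 456 with minor changes; 48 h exposure. Medium testosterone by HPLC-MS/MS, DMSO as baseline, with MTT viability run in parallel.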

Measured: AC50

Sequence of Fatty acid synthase (Homo sapiens) (P49327 whole entry, looked up): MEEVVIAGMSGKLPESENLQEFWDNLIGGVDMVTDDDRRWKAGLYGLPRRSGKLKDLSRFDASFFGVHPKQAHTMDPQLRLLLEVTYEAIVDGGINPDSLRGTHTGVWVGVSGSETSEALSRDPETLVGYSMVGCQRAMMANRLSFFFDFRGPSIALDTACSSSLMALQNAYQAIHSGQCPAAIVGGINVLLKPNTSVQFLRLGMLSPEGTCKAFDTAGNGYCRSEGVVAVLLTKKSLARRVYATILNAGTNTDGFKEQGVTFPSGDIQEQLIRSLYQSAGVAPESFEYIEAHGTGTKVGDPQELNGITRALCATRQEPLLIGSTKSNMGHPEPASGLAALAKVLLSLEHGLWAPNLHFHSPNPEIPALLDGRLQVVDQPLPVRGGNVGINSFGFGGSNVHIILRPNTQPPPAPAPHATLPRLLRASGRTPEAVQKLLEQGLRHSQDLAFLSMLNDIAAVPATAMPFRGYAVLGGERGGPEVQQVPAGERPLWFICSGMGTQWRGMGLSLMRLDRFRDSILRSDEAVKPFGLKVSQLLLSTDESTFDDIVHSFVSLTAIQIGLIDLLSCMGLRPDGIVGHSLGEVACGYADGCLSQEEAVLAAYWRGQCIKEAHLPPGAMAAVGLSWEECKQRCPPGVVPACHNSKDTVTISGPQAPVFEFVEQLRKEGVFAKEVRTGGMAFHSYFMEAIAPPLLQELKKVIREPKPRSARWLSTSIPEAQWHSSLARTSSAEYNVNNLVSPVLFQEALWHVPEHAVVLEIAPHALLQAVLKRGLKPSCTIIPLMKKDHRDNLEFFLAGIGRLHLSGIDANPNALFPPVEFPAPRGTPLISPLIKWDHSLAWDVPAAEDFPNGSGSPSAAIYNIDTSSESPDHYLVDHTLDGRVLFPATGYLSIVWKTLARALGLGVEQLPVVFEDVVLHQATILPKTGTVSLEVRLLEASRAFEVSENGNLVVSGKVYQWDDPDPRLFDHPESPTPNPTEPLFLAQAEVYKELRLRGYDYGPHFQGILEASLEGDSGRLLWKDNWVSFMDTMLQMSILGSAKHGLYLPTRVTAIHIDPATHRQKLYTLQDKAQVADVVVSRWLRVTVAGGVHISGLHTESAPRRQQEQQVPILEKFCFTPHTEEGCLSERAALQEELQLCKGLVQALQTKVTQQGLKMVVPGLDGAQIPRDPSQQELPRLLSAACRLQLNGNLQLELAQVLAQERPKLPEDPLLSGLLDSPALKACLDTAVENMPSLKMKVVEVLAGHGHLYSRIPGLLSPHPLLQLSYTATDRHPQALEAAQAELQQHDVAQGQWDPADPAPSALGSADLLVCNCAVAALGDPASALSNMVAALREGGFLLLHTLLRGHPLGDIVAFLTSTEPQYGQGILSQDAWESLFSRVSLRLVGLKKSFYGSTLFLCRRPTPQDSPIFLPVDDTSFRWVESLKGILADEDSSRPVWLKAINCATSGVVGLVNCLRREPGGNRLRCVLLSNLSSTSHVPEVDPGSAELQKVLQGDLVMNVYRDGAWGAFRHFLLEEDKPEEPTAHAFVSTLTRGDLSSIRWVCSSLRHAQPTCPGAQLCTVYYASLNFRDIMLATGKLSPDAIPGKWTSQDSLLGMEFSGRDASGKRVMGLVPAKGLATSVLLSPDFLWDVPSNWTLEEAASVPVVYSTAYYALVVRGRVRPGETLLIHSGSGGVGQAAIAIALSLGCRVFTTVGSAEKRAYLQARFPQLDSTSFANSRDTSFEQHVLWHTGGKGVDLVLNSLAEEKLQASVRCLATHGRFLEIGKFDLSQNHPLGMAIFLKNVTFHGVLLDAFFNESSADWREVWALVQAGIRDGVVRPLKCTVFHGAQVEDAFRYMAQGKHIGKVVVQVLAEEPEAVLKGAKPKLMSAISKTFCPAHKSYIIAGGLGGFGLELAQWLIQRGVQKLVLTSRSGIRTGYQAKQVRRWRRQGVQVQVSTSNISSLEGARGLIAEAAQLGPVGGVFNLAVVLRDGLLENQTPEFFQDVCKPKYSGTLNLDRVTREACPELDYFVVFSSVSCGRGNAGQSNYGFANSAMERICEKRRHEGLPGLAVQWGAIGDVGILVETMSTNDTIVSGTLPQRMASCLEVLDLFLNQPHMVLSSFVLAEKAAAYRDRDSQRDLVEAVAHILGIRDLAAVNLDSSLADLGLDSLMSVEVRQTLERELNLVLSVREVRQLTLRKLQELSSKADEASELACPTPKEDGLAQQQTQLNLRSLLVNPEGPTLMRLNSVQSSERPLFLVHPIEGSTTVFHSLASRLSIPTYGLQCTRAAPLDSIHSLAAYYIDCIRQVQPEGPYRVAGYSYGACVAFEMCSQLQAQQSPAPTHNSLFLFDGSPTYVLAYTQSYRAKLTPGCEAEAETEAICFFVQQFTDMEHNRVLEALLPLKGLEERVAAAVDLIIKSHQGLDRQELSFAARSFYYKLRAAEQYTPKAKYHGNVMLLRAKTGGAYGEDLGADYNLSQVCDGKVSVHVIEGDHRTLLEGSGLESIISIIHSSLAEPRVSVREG

CN1C(=O)CC[C@H]1c1cccnc1
active: [7] 76.9 µM
not listed: [16] | [17] | [18]
inactive: all other assays above

O=c1c(-c2ccc(O)cc2)coc2cc(O)cc(O)c12
active: [16] 12.4 µM | [18] 12.3 µM | [15] 9.92 µM
not listed: [1] | [4]
inactive: all other assays above

O=CCCCC=O
not listed: [4] | [13] | [16] | [18]
inactive: all other assays above

O=C1c2ccccc2C(=O)N1CCc1noc(-c2ccc(CN3CCCCCC3)s2)n1
active: [7] 8.04 µM
not listed: [17] | [18]
inactive: all other assays above
